For 16 compounds, AC50 and outcome results are on record in PubChem BioAssay (EPA / NIEHS).

Assay [1] in a line: ATG_PXRE_CIS: Attagene CIS-FACTORIAL HepG2 Assay for human Pregnane X Receptor Element (PXRE) (AID 2282957). Particulars: HepG2 Attagene CIS-FACTORIAL PXRE reporter, mRNA; actives raise or lower the signal. The method in brief:
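Cis-element reporter mRNA in human hepatoma HepG2 cells is measured 24 h post-dosing by RT-PCR, primer-extension labeling and capillary electrophoresis; gain or loss of signal is fitted relative to DMSO.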

The nature of assay [2]: ATG_PPRE_CIS: Attagene CIS-FACTORIAL HepG2 Assay for human Peroxisome Proliferator-activated Response Element (PPRE) (AID 2282958). Particulars: HepG2 PPRE cis-element reporter, Attagene transcription factor profiling; actives raise or lower the signal. The method in brief: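 HepG2 cells transiently transfected with multiplexed cis-element reporter units measure endogenous transcription factor activity. After 24 h compound exposure, reporter mRNA is quantified by RT-PCR, 6-FAM labeling, HpaI digestion and capillary electrophoresis; bidirectional fits are made against DMSO baseline.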

Assay [3] in a line: ATG_RORE_CIS: Attagene CIS-FACTORIAL HepG2 Assay for human RAR-related Orphan Receptor Element (RORE) (AID 2282959). Particulars: HepG2 Attagene cis-factorial RORE reporter, mRNA; actives raise or lower the signal. In short, it runs like this: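 HepG2 cells transiently transfected with multiple cis-element reporter transcription units, exposed to chemical for 24 h. Reporter mRNA quantified by RT-PCR, 6-FAM primer-extension labeling, HpaI digestion and capillary electrophoresis; bidirectional fit versus DMSO baseline.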

The nature of assay [4]: ATG_Sox_CIS: Attagene CIS-FACTORIAL HepG2 Assay for human SRY-box transcription factor (SOX) (AID 2282960). Particulars: HepG2 Attagene cis-factorial SOX reporter, mRNA; actives raise or lower the signal. In short, it runs like this: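 HepG2 cells transiently transfected with cis-element-driven multiple reporter transcription units, dosed 24 h; reporter mRNA measured by RT-PCR, FAM labelling, HpaI digestion and capillary electrophoresis. Bidirectional fit versus DMSO baseline.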

Assay [5] is described as follows: ATG_SREBP_CIS: Attagene CIS-FACTORIAL HepG2 Assay for human Sterol Regulatory Element Binding (SREBP) (AID 2282962). Particulars: HepG2 Attagene cis-factorial SREBP reporter, mRNA; actives raise or lower the signal. The method in brief: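 Transfected HepG2 (cis-regulated reporter library, endogenous TFs) → compound 24 h → total RNA → oligo(dT) RT → reporter-specific PCR → FAM primer extension, HpaI cut → CE fluorescence. Fit bidirectional vs DMSO.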

The target in assay [6] is Signal transducer and activator of transcription 3 (Homo sapiens) (UniProt P40763). Nature of the assay: ATG_STAT3_CIS: Attagene CIS-FACTORIAL HepG2 Assay for human Signal Transducer and Activator of Transcription 3 (STAT3) (AID 2282963). Particulars: HepG2, Attagene cis-factorial STAT3 reporter transcription; actives raise or lower the signal. The method in brief:
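Endogenous STAT3-responsive cis-element activity was read in transiently transfected HepG2 cells after 24 h treatment. Reporter transcripts were quantified via RT-PCR and capillary electrophoresis, with DMSO as negative control and bidirectional curve fitting.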

A short description of assay [7]: ATG_TA_CIS: Attagene CIS-FACTORIAL HepG2 Assay for human TA Basal Promoter (AID 2282964). Particulars: HepG2 Attagene CIS-factorial TA basal promoter reporter; actives raise or lower the signal. The method in brief:
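HepG2 cells transiently transfected with multiple reporter units under cis promoter elements, reporting endogenous transcription factor activity; this endpoint tracks the TA basal promoter as background control. Reporter mRNA after 24 h dosing measured by RT-PCR/capillary electrophoresis; bidirectional fits versus DMSO.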

Assay [8] can be described thus: ATG_TAL_CIS: Attagene CIS-FACTORIAL HepG2 Assay for human TAL Basal Promoter (AID 2282966).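 Also: background control endpoint measuring basal TAL promoter reporter mRNA not a specific factor.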 The settings on record: HepG2 Attagene cis-factorial TAL promoter reporter; actives raise or lower the signal. In short, it runs like this: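 In this cell-based multiplex, HepG2 liver cells bearing cis-promoter reporter constructs are dosed for 24 hours. Total RNA is reverse-transcribed and amplified, labelled fragments are sized by capillary electrophoresis, and signal changes are fitted bidirectionally versus DMSO.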

For assay [9], the target named is Transcription factor Sp1 (Homo sapiens) (UniProt P08047). The assay is described as follows: ATG_Sp1_CIS: Attagene CIS-FACTORIAL HepG2 Assay for human Specificity Protein 1 (Sp1) (AID 2282961). The settings on record: HepG2 Sp1 cis-reporter transcription, actives raise or lower the signal. In short, it runs like this:
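HepG2 cells transiently transfected with multiple reporter transcription units driven by cis-regulatory elements; Sp1-responsive reporter mRNA measured 24 h after dosing by RT-PCR and capillary electrophoresis fluorescence, fitted bidirectionally against DMSO baseline.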

Assay [10] is described as follows: ATG_TCF_b_cat_CIS: Attagene CIS-FACTORIAL HepG2 Assay for human T-Cell-Factor with beta-catenin (TCF/b-cat) (AID 2282965). The settings on record: HepG2 TCF/beta-catenin cis-reporter transcription, actives raise or lower the signal. In short, it runs like this:
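Measured: reporter mRNA in HepG2 transiently transfected with cis-promoter reporter units, 24 h after chemical addition. Fitting was bidirectional, DMSO as negative control.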

Values joined by “and” are separate entries in the source; they are usually repeats but may differ in a detail not shown here. Equal values may be shown once. A structure can be active in one record and inactive in another. Active and inactive are the calls of the source. The calls were made as follows: active = hit-call score of the fitted dose curve at least 0.9, where 1 is the maximum; inactive = score below 0.9.

Transcription factor Sp1 (Homo sapiens), sequence (P08047 whole entry, looked up): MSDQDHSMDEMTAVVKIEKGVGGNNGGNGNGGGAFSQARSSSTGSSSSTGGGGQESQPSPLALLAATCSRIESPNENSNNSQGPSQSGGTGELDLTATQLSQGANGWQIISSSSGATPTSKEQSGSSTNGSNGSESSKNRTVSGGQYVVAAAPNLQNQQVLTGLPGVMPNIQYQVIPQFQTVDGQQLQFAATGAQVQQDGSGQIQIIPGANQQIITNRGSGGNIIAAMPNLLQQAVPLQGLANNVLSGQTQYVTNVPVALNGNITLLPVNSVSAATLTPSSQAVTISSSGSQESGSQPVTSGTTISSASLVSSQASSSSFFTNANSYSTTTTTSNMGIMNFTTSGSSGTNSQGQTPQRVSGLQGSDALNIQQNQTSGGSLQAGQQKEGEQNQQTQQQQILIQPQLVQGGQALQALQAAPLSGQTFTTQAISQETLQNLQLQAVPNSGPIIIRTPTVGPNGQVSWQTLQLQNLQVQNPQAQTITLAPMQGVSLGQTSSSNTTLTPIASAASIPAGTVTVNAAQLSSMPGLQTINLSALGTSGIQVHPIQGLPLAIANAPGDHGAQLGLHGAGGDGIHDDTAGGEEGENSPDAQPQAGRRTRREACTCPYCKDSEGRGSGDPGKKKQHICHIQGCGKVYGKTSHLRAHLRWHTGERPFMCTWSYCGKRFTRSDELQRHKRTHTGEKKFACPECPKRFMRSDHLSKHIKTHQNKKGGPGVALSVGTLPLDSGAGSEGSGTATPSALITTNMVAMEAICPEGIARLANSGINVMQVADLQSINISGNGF
Signal transducer and activator of transcription 3 (Homo sapiens), sequence (P40763 whole entry, looked up): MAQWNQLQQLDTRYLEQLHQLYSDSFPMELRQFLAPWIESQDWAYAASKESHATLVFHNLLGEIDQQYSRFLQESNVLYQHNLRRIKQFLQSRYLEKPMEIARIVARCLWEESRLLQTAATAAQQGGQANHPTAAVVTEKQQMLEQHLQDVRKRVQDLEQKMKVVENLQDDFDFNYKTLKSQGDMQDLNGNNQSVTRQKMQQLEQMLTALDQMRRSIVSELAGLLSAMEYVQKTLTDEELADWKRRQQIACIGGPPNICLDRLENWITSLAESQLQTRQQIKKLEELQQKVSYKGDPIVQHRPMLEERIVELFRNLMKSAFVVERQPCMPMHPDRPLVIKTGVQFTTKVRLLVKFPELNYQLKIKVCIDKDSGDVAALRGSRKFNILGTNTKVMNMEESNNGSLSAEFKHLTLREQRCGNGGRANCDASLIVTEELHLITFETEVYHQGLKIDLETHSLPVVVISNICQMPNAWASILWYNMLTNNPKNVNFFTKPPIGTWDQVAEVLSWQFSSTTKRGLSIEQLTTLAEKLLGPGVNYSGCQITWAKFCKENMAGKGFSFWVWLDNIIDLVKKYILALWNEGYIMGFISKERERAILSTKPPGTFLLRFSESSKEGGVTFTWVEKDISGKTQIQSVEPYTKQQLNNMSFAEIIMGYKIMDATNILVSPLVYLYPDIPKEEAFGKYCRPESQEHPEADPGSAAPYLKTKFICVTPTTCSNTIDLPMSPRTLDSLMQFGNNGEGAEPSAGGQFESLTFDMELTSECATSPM

On to `O=[N+]([O-])c1cc(C(F)(F)F)c(Cl)c([N+](=O)[O-])c1Nc1ncc(C(F)(F)F)cc1Cl`, for which the AC50 (commonly the concentration at which the activity in the assay is half-maximal) in assay [1] was 2.84 µM (active) and 1.27 µM (active); in assay [2], 14.6 µM (active); in assay [6], 19.1 µM (active); in assay [7], 15.4 µM (active). For the same compound, the call in assay [2], in [3], in assay [4], in assay [5], in assay [6] and in assay [7] was inactive. Further, in [8], the compound was classed as inactive.

As to `CCOP(=S)(OCC)SCCSCC`, the concentration at half-maximal activity (AC50) in assay [1] is 13.7 µM (active); in [5] it was 29.5 µM (active). The call in assay [2], in assay [3], in [4], in assay [9], in assay [6] and in [7] was inactive. The call in assay [8] was inactive.

`CCC(CC)Nc1c([N+](=O)[O-])cc(C)c(C)c1[N+](=O)[O-]`: in assay [1], the AC50 was 5.39 µM (active). Also, the call in assay [2], in [3], in assay [4], in assay [5], in assay [6] and in assay [7] was inactive. Moreover, the compound was classed as inactive in assay [10] and in assay [8].

Regarding `CCOP(=S)(OCC)OC(Cl)C(Cl)(Cl)Cl` (stereo not drawn), the results for the AC50 in assay [1] and in [5] were 35.6 µM (active) and 38.5 µM (active), respectively. Further, the compound was classed as inactive in assay [2], in assay [3], in assay [4], in [9], in assay [6] and in assay [7]. For the same compound, the outcome in assay [10] and in assay [8] was inactive.

`CNC(=O)ON=C(SC)C(=O)N(C)C`: the AC50 in [1] is 29.3 µM (active); in assay [5] it was 50 µM (active). Further, the outcome in [2], in [3], in assay [4], in assay [6], in assay [7] and in assay [10] was inactive. For the same compound, the result in assay [8] was inactive.

For `C[N+]1(C)CCCCC1`, the compound was classed as inactive in assay [1], in assay [2], in [3], in assay [4], in assay [9] and in assay [5]. For the same compound, the call in assay [6], in assay [7], in [10] and in [8] was inactive.

Regarding `CC1=NNC(=O)N(/N=C/c2cccnc2)C1`, the outcome in [1], in [2], in assay [3], in [4], in assay [5] and in [6] was inactive. The outcome in assay [7], in assay [10] and in assay [8] was inactive.

With `CCOP(=S)(OCC)Oc1ccc2c(C)c(Cl)c(=O)oc2c1`, the concentration at half-maximal activity (AC50) is 1.46 µM (active) in assay [1] and 15 µM (active) in [2]. Also, the outcome in assay [3], in [4], in [5], in assay [6], in [7] and in assay [10] was inactive. For the same compound, in [8], the call was inactive.

For `CN1COCN(Cc2cnc(Cl)s2)C1=N[N+](=O)[O-]`, the concentration at half-maximal activity (AC50) in assay [1] was 50 µM (active). In addition, the call in assay [2], in [3], in [4], in assay [9], in [5] and in [6] was inactive. The compound was classed as inactive in assay [7], in [10] and in [8].

Turning to `Cc1ccn2nc(S(=O)(=O)Nc3c(F)cccc3F)nc2n1`, the half-maximal activity concentration (AC50) in assay [1] is 9.86 µM (active). For the same compound, the call in assay [2], in [3], in assay [4], in assay [9], in assay [5] and in assay [6] was inactive. Also, the compound was called inactive in [7], in [10] and in assay [8].

Turning to `COc1cccc(C(=O)NN(C(=O)c2cc(C)cc(C)c2)C(C)(C)C)c1C`, in assay [1], the AC50 was 0.526 µM (active). In addition, the compound was called inactive in assay [2], in [3], in assay [4], in assay [5], in assay [6] and in assay [7]. The outcome in [10] and in assay [8] was inactive.

In the case of `CCNc1nc(Cl)nc(NC(C)(C)C#N)n1`, the AC50 in assay [1] was 29.2 µM (active). The outcome in assay [2], in assay [3], in assay [4], in assay [9], in assay [5] and in [6] was inactive. Also, the compound was classed as inactive in assay [7], in assay [10] and in assay [8].

`Nc1c(Cl)cc([N+](=O)[O-])cc1Cl`: the values for the AC50 in assay [1], in assay [2] and in assay [6] were 44.2 µM (active), 34.4 µM (active) and 75.9 µM (active), respectively. The compound was classed as inactive in assay [3], in [4], in assay [9], in assay [5], in assay [7] and in assay [8].

As for `CC(C)[C@H](C(=O)O[C@H](C#N)c1cccc(Oc2ccccc2)c1)c1ccc(Cl)cc1`, the AC50 in [1] was 1.04 µM (active). Moreover, the compound was classed as inactive in assay [2], in assay [3], in [4], in [5], in assay [6] and in [7]. For the same compound, the compound was called inactive in [10] and in assay [8].

On to `CCc1cnc(C2=NC(C)(C(C)C)C(=O)N2)c(C(=O)O)c1` (stereo not drawn), for which the compound was classed as inactive in [1], in assay [2], in assay [3], in [4], in assay [9] and in [5]. Further, the compound was classed as inactive in assay [6], in [7], in [10] and in assay [8].

In the case of `CCOC(=O)COc1cc(-c2nn(C)c(OC(F)F)c2Cl)c(F)cc1Cl`, the AC50 in assay [1] is 47.3 µM (active). Also, the compound was classed as inactive in [2], in assay [3], in assay [4], in [9], in [5] and in assay [6]. For the same compound, the compound was called inactive in assay [7], in assay [10] and in [8].
